# From PubChem BioAssay (NCI)
# Compounds without any hit were thinned out: in the full panel of roughly 83,000, 20% have a hit.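 Step 1: grow cells in 96-well plates. Step 2: add test compound at a single concentration. Step 3: incubate 48 h. Step 4: record percent growth.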 A number with no mark means an inactive call. The source made the active and inactive calls. Rule for the calls: active = growth percent below 10; inactive = the rest.
# Assays:
# Test in all cases: NCI-60 one-dose screen, 48 h (100 = growth as untreated, 0 = no growth, -100 = all killed)
# NCI-H23 lung = details: 10 µM unless noted
# NCI-H226 lung = details: 10 µM unless noted
# NCI-H322M lung = details: 10 µM unless noted
# NCI-H460 lung = details: 10 µM unless noted
# HOP-92 NSCLC = details: 10 µM
# NCI-H522 lung = details: 10 µM
# A549/ATCC NSCLC = details: 10 µM unless noted
# 786-0 renal = details: 10 µM unless noted
# COLO 205 colon = details: 10 µM unless noted
Structure (SMILES),growth (NCI-H23 lung),growth (NCI-H226 lung),growth (NCI-H322M lung),growth (NCI-H460 lung),growth (HOP-92 NSCLC),growth (NCI-H522 lung),growth (A549/ATCC NSCLC),growth (786-0 renal),growth (COLO 205 colon)
COc1ccc(OC)c(Cn2cc3c(c2-c2ccccc2)CCc2cnoc2-3)c1,60.8%,78.8%,57.5%,22.7%,59.8%,56.4%,50.8%,66.6%,35.9%
COc1cc2c(cc1OC)C(Cc1cc(OC)c(OC)cc1[N+](=O)[O-])=NCC2,67.5%,88.7%,94.9%,64.8%,48.5%,82.6%,90%,87.6%,94.9%
Cc1ccc(S(=O)(=O)NC(CCC(=O)Nc2ccccc2)C(=O)Nc2ccccc2)cc1 (centres undefined),-24.8% (active),6.72% (active),-17% (active),-4.49% (active),-45.2% (active),-71.8% (active),-19% (active),-15.6% (active),-22.6% (active)
COC(=O)c1ccc2[nH]c(O)c(C(=Nc3ccc(N(C)C(=O)CN4CCN(C)CC4)cc3)c3ccc([N+](=O)[O-])cc3)c2c1,57.3%,55.8%,41.9%,48.5%,63.6%,34.3%,72.8%,33.1%,43.8%
Cc1nc2c(nnn2-c2ccccc2)c2nc(-c3ccccc3)oc(=O)c12,109%,99.8%,103%,116%,107%,105%,116%,101%,115%
Brc1ccc(-c2nc3ccccc3s2)cc1,92.4%,75.8%,92.7%,97.1%,97.7%,93.8%,106%,106%,106%
CC(C)OC(=O)Nn1cnc2ccccc21,98.4%,106%,122%,114%,95.6%,103%,117%,96.7%,130%
COC1(OC)N=C(N)C2(C#N)C3(C(=O)Nc4ccccc43)C12C#N (centres undefined),81.6%,62.5%,105%,104%,73%,80.7%,104%,94.3%,116%
CC1=C(C)C(=O)C(C(C)C2=C(C)C(=O)C(C)=C(C)C2=O)=C(C)C1=O,84.6%,124%,111%,95.9%,114%,91.2%,102%,88.1%,104%
COC(=O)c1ccc2[nH]c(O)c(C(=Nc3ccc(N(C)C(=O)CN4CCN(C)CC4)cc3)c3ccc(N)cc3)c2c1,70%,56.5%,77.4%,105%,78.3%,75.5%,111%,63.9%,41.4%
COc1ccccc1Cn1cc2c(c1)-c1oncc1CC2,20.6%,38.9%,24%,4.04% (active),80.3%,43.3%,28.9%,38.6%,-28.2% (active)
N=C(N)N=Nc1ccc(NN=C(N)N)cc1,104%,81.5%,126%,85.8%,96%,88.1%,8.54% (active),98.9%,64.1%
COC1=C(OC)C(=O)c2ccccc2C1=O,81.5%,102%,107%,97.4%,95%,94.8%,96.9%,120%,100%
COc1ccc(OC)c(Cn2cc3c(c2)-c2oncc2CC3)c1,28.8%,70.2%,26%,14.1%,59.8%,50.3%,43.3%,46%,35.8%
Cc1sc(NC(=O)c2ccc(C(C)(C)C)cc2)c(C(=O)O)c1C,62.9%,92.3%,97.3%,50.9%,66.3%,56.3%,24.4%,73.8%,55.6%
CCCC(=O)NNc1[nH]c(-c2cc(OC)c(OC)c(OC)c2)cc1C(=O)OCC,107%,103%,145%,123%,84.8%,105%,115%,92.5%,34.3%

Structure (SMILES),growth (NCI-H23 lung),growth (NCI-H226 lung),growth (NCI-H322M lung),growth (NCI-H460 lung),growth (HOP-92 NSCLC),growth (NCI-H522 lung),growth (A549/ATCC NSCLC),growth (786-0 renal),growth (COLO 205 colon)
COc1ccc(CN2C(=O)/C(=C\C(=O)c3ccc(OCCN4CCCC4)cc3)c3ccccc32)cc1,83.8%,87.8%,97.6%,94.4%,54.4%,31.9%,97.2%,85.7%,83.9%
CCC(C)(C)c1ccc(OCCCCCCN2CCNCC2)cc1,60%,92.7%,76.1%,17.7%,51.3%,95.5%,53.5%,59.5%,-50% (active)
C[C@@H](c1ccc2c(c1)[nH]c1ccc(Cl)cc12)c1nc2ccccc2[nH]1,91.2%,95.3%,87.3%,101%,120%,78.7%,104%,103%,123%
O=S(=O)(Cc1cccc2c(CS(=O)(=O)c3ccc(Cl)cc3)cccc12)c1ccc(Cl)cc1,98%,107%,86.7%,72.4%,97.1%,96.4%,84.3%,119%,83%
Clc1ccc(N/N=C(\c2ccccc2)c2ccccn2)nc1,19.2%,5.46% (active),16.3%,1.31% (active),31.3%,1.35% (active),3.53% (active),12.7%,15.9%
COc1cc(Cn2ccc3c2-c2oncc2CC3)cc(OC)c1,30.1%,67.4%,33.2%,7.4% (active),57.5%,29.3%,36%,50.9%,26.1%
COc1ccccc1Nc1nnc(COc2ccc(CNC(=O)CCCC/C=C/C(C)C)cc2OC)o1,92.2%,79.7%,97.4%,105%,79.1%,81%,99.3%,96.2%,125%
CCN(CC)CCCNc1c2ccc(Cl)cc2nc2ccc(OC)cc12,-34.9% (active),-6.37% (active),-18.9% (active),1.68% (active),-27.8% (active),-52% (active),-32.4% (active),9.99% (active),-72.3% (active)
COc1ccc(Cn2cc3c(c2-c2ccccc2)CCc2cnoc2-3)cc1N,20.5%,13%,35%,-4.24% (active),64.1%,33.8%,29.4%,38.8%,-24.7% (active)
c1ccc(C(=NNc2nc3ccccc3o2)c2ccccn2)nc1,10.8%,-2.97% (active),13.3%,3.05% (active),34.4%,20.9%,6.29% (active),6.88% (active),18%
COc1ccc(C(=O)c2no[n+]([O-])c2C(=O)c2ccc(OC)cc2)cc1,89.6%,41.7%,83.8%,89.8%,-73.5% (active),-88.3% (active),94.8%,-98.7% (active),-85.7% (active)
C[C@@H](c1ccc2c(c1)[nH]c1ccc(Cl)cc12)c1nc2ccc(Cl)cc2[nH]1,85.6%,101%,85.8%,82.4%,99.5%,43.6%,88.3%,75.9%,116%
COCC(=O)NNc1[nH]c(-c2ccc(OC)cc2)cc1C#N,100%,106%,33.4%,117%,95.4%,104%,112%,95.3%,115%
CCCCCCCCCCCCCCCCCC1=NCCN1CS(=O)(=O)O,87.5%,87.5%,15.5%,-79.1% (active),38.5%,84.5%,-8.05% (active),74.5%,29.2%
COC(=O)c1ccc2[nH]c(O)c(C(=Nc3ccc(N(C)C(=O)CN4CCN(C)CC4)cc3)c3ccc(C)cc3)c2c1,-9.95% (active),5.6% (active),19.8%,-43.1% (active),38.7%,-33.6% (active),-30.2% (active),-85.1% (active),-61.2% (active)
